These results are taken from PubChem BioAssay (NCI).

About 79,000 compounds went through this panel and 15% of them were active in at least one assay; those are over-represented in the sample as a whole. A number with no mark means an inactive call. Active and inactive are the calls of the source. Rule as the data show it: active = growth inhibition above about 70%; inactive = the rest.

Experiment [1] in a line: NCI Yeast Anticancer Drug Screen. Data for the rad50 strain (AID 155).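 Also: 0% = growth of vehicle-only cultures of the same strain.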 The conditions noted are these: S. cerevisiae rad50 strain growth inhibition, hits give high values. The essentials:
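Compounds were tested on a yeast strain with an engineered DNA damage repair alteration; the reported value is growth inhibition normalised to vehicle treatment.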

Experiment [2] in a line: NCI Yeast Anticancer Drug Screen. Data for the mec2-1 strain (AID 157). To be noted: S. cerevisiae mec2-1 strain, hits give high values. The essentials: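 Using mec2-1 yeast: add compound, measure growth, express inhibition versus vehicle-treated cultures.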
A short description of experiment [3]: NCI Yeast Anticancer Drug Screen. Data for the sgs1 mgt1 strain (AID 161).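 Also: 0% = growth of cultures given vehicle only.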 To be noted: S. cerevisiae sgs1 mgt1 strain, hits give high values. In outline:
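Compounds are added to genetically altered yeast, and growth is compared with cultures given vehicle alone to give percent inhibition.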

The nature of experiment [4]: NCI Yeast Anticancer Drug Screen. Data for the cln2 rad14 strain (AID 165).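 Also: 0% = growth equal to vehicle treated cultures.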 To be noted: S. cerevisiae cln2 rad14 strain, hits give high values. In outline:
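Yeast strain cln2 rad14, bearing defects in cell cycle control and DNA repair, serves as the test system; values reflect growth inhibition compared with vehicle.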

The nature of experiment [5]: NCI Yeast Anticancer Drug Screen. Data for the bub3 strain (AID 167). To be noted: S. cerevisiae bub3 mutant strain, hits give high values. In outline: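 Growth of a checkpoint-deficient yeast mutant is measured after compound exposure. Values represent inhibition relative to vehicle.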
Experiment [6] is described as follows: NCI Yeast Anticancer Drug Screen. Data for the mlh1 rad18 strain (AID 175). To be noted: S. cerevisiae mlh1 rad18 strain growth inhibition, hits give high values. The essentials: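 Steps: expose repair-defective yeast to compound; measure growth; express inhibition against vehicle-treated controls.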
The mark [7] stands for this setting: at 5.0 µM (retest, dose inferred, filed as 0.5).
[8] abbreviates: at 50.0 µM (retest, dose inferred, filed as 5.0).

For `N#CSC#Cc1ccc(C#CSC#N)cc1`, the growth inhibition was 100% (active) in experiment [1] (setting [7]); 98% (active) in experiment [1] (setting [8]); 30.6% in experiment [1] (at 50.0 µM); 100% (active) in experiment [2] (setting [7]); 96% (active) in experiment [2] (setting [8]); 84.5% (active) in experiment [2] (at 50.0 µM). Also, the growth inhibition in experiment [3] (setting [7]) is 100% (active); in experiment [3] (setting [8]) it was 97% (active); in experiment [3] (at 50.0 µM) it was 85% (active); in experiment [4] (setting [7]), 99% (active); in experiment [4] (setting [8]) it was 97% (active); in experiment [4] (at 50.0 µM) it was 87.5% (active). The growth inhibition is 99% (active) in experiment [5] (setting [7]); 98% (active) in experiment [5] (setting [8]); 88.3% (active) in experiment [5] (at 50.0 µM); 100% (active) in experiment [6] (setting [7]); 98% (active) in experiment [6] (setting [8]); 89.2% (active) in experiment [6] (at 50.0 µM).
`O=NNc1ccc(-c2ccc([N+](=O)[O-])cc2)cn1`: the growth inhibition is 18% in experiment [1] (setting [7]); 47% in experiment [1] (setting [8]); 25.4% in experiment [1] (at 50.0 µM); 11% in experiment [2] (setting [7]); 37% in experiment [2] (setting [8]); 5.85% in experiment [2] (at 50.0 µM). Further, the growth inhibition was 8% in experiment [3] (setting [7]); 31% in experiment [3] (setting [8]); 30.6% in experiment [3] (at 50.0 µM); 26% in experiment [4] (setting [7]); 31% in experiment [4] (setting [8]); 34.2% in experiment [4] (at 50.0 µM). Besides, the growth inhibition in experiment [5] (setting [7]) is 14%; in experiment [5] (setting [8]) it was 18%; in experiment [5] (at 50.0 µM) it was -11.7%; in experiment [6] (setting [7]) it was 10%; in experiment [6] (setting [8]), 48%; in experiment [6] (at 50.0 µM), 30.1%.
On to `O=c1cccccc1[O-].O=c1cccccc1[O-].O=c1cccccc1[O-].[Dy+3]`, for which the growth inhibition in experiment [1] (setting [7]) is 19%; in experiment [1] (setting [8]), 19%; in experiment [1] (at 50.0 µM), 92.8% (active); in experiment [2] (setting [7]), 18%; in experiment [2] (setting [8]), 18%; in experiment [2] (at 50.0 µM) it was 92.8% (active). The growth inhibition was 14% in experiment [3] (setting [7]); 14% in experiment [3] (setting [8]); 91.6% (active) in experiment [3] (at 50.0 µM); 10% in experiment [4] (setting [7]); 10% in experiment [4] (setting [8]); 80.2% (active) in experiment [4] (at 50.0 µM). Further, the growth inhibition is 7% in experiment [5] (setting [7]); 7% in experiment [5] (setting [8]); 93.2% (active) in experiment [5] (at 50.0 µM); 10% in experiment [6] (setting [7]); 10% in experiment [6] (setting [8]); 92% (active) in experiment [6] (at 50.0 µM).
For the compound `COc1ccc(C=Nc2ccccc2O)cc1`, the growth inhibition is 26% in experiment [1] (setting [7]); 44% in experiment [1] (setting [8]); 59.1% in experiment [1] (at 50.0 µM); 15% in experiment [2] (setting [7]); 22% in experiment [2] (setting [8]); 32.2% in experiment [2] (at 50.0 µM). Moreover, the growth inhibition in experiment [3] (setting [7]) is 11%; in experiment [3] (setting [8]) it was 15%; in experiment [3] (at 50.0 µM), 39.5%; in experiment [4] (setting [7]), -2%; in experiment [4] (setting [8]) it was 13%; in experiment [4] (at 50.0 µM) it was -15.9%. Besides, the growth inhibition in experiment [5] (setting [7]) was 81% (active); in experiment [5] (setting [8]), 74% (active); in experiment [5] (at 50.0 µM) it was 76.6% (active); in experiment [6] (setting [7]), 38%; in experiment [6] (setting [8]) it was 54%; in experiment [6] (at 50.0 µM), 67.4%.
On to `CCCCCN(CCCCC)C(=O)CCl`, for which the growth inhibition in experiment [1] (setting [7]) was -2%; in experiment [1] (setting [8]), 30%; in experiment [1] (at 50.0 µM) it was 68.6%; in experiment [2] (setting [7]) it was -3%; in experiment [2] (setting [8]) it was 15%; in experiment [2] (at 50.0 µM), 53.5%. Moreover, the growth inhibition in experiment [3] (setting [7]) is -3%; in experiment [3] (setting [8]), 10%; in experiment [3] (at 50.0 µM), 69.2%; in experiment [4] (setting [7]), 8%; in experiment [4] (setting [8]) it was 7%; in experiment [4] (at 50.0 µM), -6.75%. Moreover, the growth inhibition is 12% in experiment [5] (setting [7]); 58% in experiment [5] (setting [8]); 82.5% (active) in experiment [5] (at 50.0 µM); -1% in experiment [6] (setting [7]); 23% in experiment [6] (setting [8]); 85.3% (active) in experiment [6] (at 50.0 µM).
As to `Cc1ccc(Nc2nc(C)c(C(=O)C/C(=N\NC(N)=S)C(=O)Nc3ccc(Cl)cc3C)s2)cc1`, the growth inhibition is -6% in experiment [1] (setting [7]); 19% in experiment [1] (setting [8]); 71.5% (active) in experiment [1] (at 50.0 µM); -12% in experiment [2] (setting [7]); -3% in experiment [2] (setting [8]); 17.2% in experiment [2] (at 50.0 µM). Further, the growth inhibition in experiment [3] (setting [7]) is -3%; in experiment [3] (setting [8]), 11%; in experiment [3] (at 50.0 µM), 82.3% (active); in experiment [4] (setting [7]), -8%; in experiment [4] (setting [8]) it was 10%; in experiment [4] (at 50.0 µM), 34.6%. Besides, the growth inhibition is -19% in experiment [5] (setting [7]); 5% in experiment [5] (setting [8]); 33% in experiment [5] (at 50.0 µM); 12% in experiment [6] (setting [7]); -9% in experiment [6] (setting [8]); 57.1% in experiment [6] (at 50.0 µM).
For the compound `CCOC(=O)C(C(=O)OCC)c1ccc([N+](=O)[O-])o1`, the growth inhibition in experiment [1] (setting [7]) is 14%; in experiment [1] (setting [8]) it was 82% (active); in experiment [1] (at 50.0 µM), 86% (active); in experiment [2] (setting [7]), -15%; in experiment [2] (setting [8]), 96% (active); in experiment [2] (at 50.0 µM), 86.4% (active). Further, the growth inhibition is 8% in experiment [3] (setting [7]); 89% (active) in experiment [3] (setting [8]); 89.2% (active) in experiment [3] (at 50.0 µM); 6% in experiment [4] (setting [7]); 79% (active) in experiment [4] (setting [8]); 81.9% (active) in experiment [4] (at 50.0 µM). For the same compound, the growth inhibition was 0% in experiment [5] (setting [7]); 94% (active) in experiment [5] (setting [8]); 87.9% (active) in experiment [5] (at 50.0 µM); 3% in experiment [6] (setting [7]); 96% (active) in experiment [6] (setting [8]); 82.2% (active) in experiment [6] (at 50.0 µM).
Consider `Cc1ccc(NC(=O)CC2SC(N)=NC2=O)cc1C` (stereo not given), for which the growth inhibition was -1% in experiment [1] (setting [7]); -1% in experiment [1] (setting [8]); 87.5% (active) in experiment [1] (at 50.0 µM); 3% in experiment [2] (setting [7]); 8% in experiment [2] (setting [8]); 89.3% (active) in experiment [2] (at 50.0 µM). Further, the growth inhibition is -2% in experiment [3] (setting [7]); 5% in experiment [3] (setting [8]); 91.2% (active) in experiment [3] (at 50.0 µM); 8% in experiment [4] (setting [7]); 4% in experiment [4] (setting [8]); 80.2% (active) in experiment [4] (at 50.0 µM). In addition, the growth inhibition in experiment [5] (setting [7]) was 0%; in experiment [5] (setting [8]), -4%; in experiment [5] (at 50.0 µM), 89.1% (active); in experiment [6] (setting [7]), -1%; in experiment [6] (setting [8]) it was 6%; in experiment [6] (at 50.0 µM), 90.3% (active).
Take `Clc1ccc(Cc2nc3ccccc3s2)c(Cl)c1`: the growth inhibition was 39% in experiment [1] (setting [7]); 98% (active) in experiment [1] (setting [8]); 90.8% (active) in experiment [1] (at 50.0 µM); 36% in experiment [2] (setting [7]); 99% (active) in experiment [2] (setting [8]); 93.3% (active) in experiment [2] (at 50.0 µM). Also, the growth inhibition in experiment [3] (setting [7]) was 43%; in experiment [3] (setting [8]), 99% (active); in experiment [3] (at 50.0 µM), 94.1% (active); in experiment [4] (setting [7]), 34%; in experiment [4] (setting [8]) it was 89% (active); in experiment [4] (at 50.0 µM) it was 91.5% (active). Besides, the growth inhibition in experiment [5] (setting [7]) was 43%; in experiment [5] (setting [8]) it was 98% (active); in experiment [5] (at 50.0 µM), 92.5% (active); in experiment [6] (setting [7]), 57%; in experiment [6] (setting [8]), 99% (active); in experiment [6] (at 50.0 µM), 92.5% (active).
Turning to `CCCCCCCCCCCCCC/C(=C/OCC[N+](C)(C)C)OC(C)=O` (tested in a mixture with another compound), the growth inhibition in experiment [1] (setting [7]) is 99% (active); in experiment [1] (setting [8]), 99% (active); in experiment [1] (at 50.0 µM) it was 99.7% (active); in experiment [2] (setting [7]), 99% (active); in experiment [2] (setting [8]), 100% (active); in experiment [2] (at 50.0 µM), 99.8% (active). Besides, the growth inhibition was 94% (active) in experiment [3] (setting [7]); 100% (active) in experiment [3] (setting [8]); 99.8% (active) in experiment [3] (at 50.0 µM); 99% (active) in experiment [4] (setting [7]); 99% (active) in experiment [4] (setting [8]); 99.3% (active) in experiment [4] (at 50.0 µM). Also, the growth inhibition in experiment [5] (setting [7]) is 99% (active); in experiment [5] (setting [8]), 99% (active); in experiment [5] (at 50.0 µM), 99.7% (active); in experiment [6] (setting [7]), 98% (active); in experiment [6] (setting [8]), 100% (active); in experiment [6] (at 50.0 µM), 99.7% (active).
